Inconclusive results are not listed. A call without a number means that no potency is given here. A number with no mark means an inactive call. The source made the active and inactive calls. Calls follow the shape of the full dose curve; tested in HEK293 reporter line.
Experiment: qHTS for Inhibitors of the Functional Ribonucleoprotein Complex (vRNP) of Lymphocytic Choriomeningitis Arenaviruses (LCMV): Viability assay - alamar blue signal for LCMV Primary Screen (AID 1347085); also: nearly all actives have a fitted effect of over 80% in size
Conditions: alamar blue viability counter-screen, LCMV vRNP screen cells; series mostly up to 57.5 µM
In the case of `CC(=O)c1ccc(S(=O)(=O)NC(=O)NC2CCCCC2)cc1`, the Potency is reported as “inactive”.
For `Cc1ccc(Nc2nccc(N(C)c3ccc4c(C)n(C)nc4c3)n2)cc1S(N)(=O)=O`, the Potency was “inactive”.
With `COc1ccc(-c2ccc3cc(C(=O)O)ccc3c2)cc1C12CC3CC(CC(C3)C1)C2` the Potency was “inactive”.
`Nc1ccc(/C=C/c2ccc(N)cc2S(=O)(=O)O)c(S(=O)(=O)O)c1` showed an activity change, negative = lower viability of 0.0811% [at 0.757 µM].
For `Nc1ccc(C(=O)O)c(O)c1`, the Potency was “inactive”.
With `C[C@@H]1O[C@@H](O[C@H]2CC[C@@]3(C)[C@H](CC[C@@H]4[C@H]3C[C@@H](O)[C@]3(C)[C@@H](C5=CC(=O)OC5)CC[C@]43O)C2)C[C@H](O)[C@@H]1O[C@H]1C[C@H](O)[C@H](O[C@H]2C[C@H](O)[C@@H](O)[C@@H](C)O2)[C@H](C)O1` (stereo in doubt) the Potency was 396 nM (active).
With `CCC(Cc1c(I)cc(I)c(N)c1I)C(=O)O` (centres undefined) the Potency was “inactive”.
With `Cc1ccc(-c2ccccc2C#N)cc1` the Potency was “inactive”.
With `C/C(=N\O)c1ccc(OCC(=O)N2CCCCC2)cc1` the Potency was “inactive”.
In the case of `COc1ccc(-c2cc(=O)c3c(O)cc(O[C@@H]4O[C@H](CO[C@@H]5O[C@@H](C)[C@H](O)[C@@H](O)[C@H]5O)[C@@H](O)[C@H](O)[C@H]4O)cc3o2)cc1O`, the Potency is reported as “inactive”.
In the case of `Clc1ccc2c(c1)Nc1ccccc1S2`, the Potency is reported as “inactive”.
For `NS(=O)(=O)c1ccc(NC(=O)CCC(=O)O)cc1`, the Potency was “inactive”.
For `CC(C)CCCC(C)NCCC(C)C` (centres undefined), the Potency was “inactive”.
With `CNNCc1ccc(C(=O)NC(C)C)cc1` the Potency was “inactive”.
With `CC(C)(C)c1ccc(O)cc1` the Potency was “inactive”.
For `CCN[C@H]1CN(CCCOC)S(=O)(=O)c2sc(S(N)(=O)=O)cc21`, the Potency was “inactive”.
With `C1COC(NC(C2CC2)C2CC2)=N1` the Potency was “inactive”.
For `CCCNC(C)C(=O)Nc1ccccc1C` (centres undefined), the Potency was “inactive”.
In the case of `Cc1nc2ccccn2c(=O)c1CCN1CCC(C(=O)c2ccc(F)cc2)CC1`, the Potency is reported as “inactive”.
With `CCOC(=O)c1ccc(O)c(O)c1` the Potency was “inactive”.
In the case of `CC1CCN(CCCC(=O)c2ccc(F)cc2)CC1`, the Potency is reported as “inactive”.
For `CC(C)C(=O)c1c(C(C)C)nn2ccccc12`, the Potency was “inactive”.
In the case of `C[C@@H](CN1CC(=O)NC(=O)C1)N1CC(=O)NC(=O)C1`, the Potency is reported as “inactive”.
For `O=C(CN1CCNCC1)NC1CCCCC1`, the Potency was “inactive”.
In the case of `CC[N+](CC)(CC)CCOc1cccc(OCC[N+](CC)(CC)CC)c1OCC[N+](CC)(CC)CC`, the Potency is reported as “inactive”.
In the case of `CN1C[C@@H]2C[C@H]1CN2c1cc2c(cc1F)c(=O)c(C(=O)O)cn2C1CC1`, the Potency is reported as “inactive”.
For `NS(=O)(=O)c1cc2c(cc1C(F)(F)F)NC(Cc1ccccc1)NS2(=O)=O` (centres undefined), the Potency was “inactive”.
In the case of `Cc1c(NC(C)C)c(=O)n(-c2ccccc2)n1C`, the Potency is reported as “inactive”.
In the case of `CCCCC(=O)OCC(=O)[C@H]1[C@H](C)C[C@H]2[C@@H]3C[C@H](F)C4=CC(=O)C=C[C@]4(C)[C@@]3(F)[C@@H](O)C[C@@]21C`, the Potency is reported as “inactive”.
With `CCOCCn1c(C2CCN(CCc3ccc(C(C)(C)C(=O)O)cc3)CC2)nc2ccccc21` the Potency was “inactive”.
In the case of `CC1(C)O[C@H]2CC(=O)OC[C@]23[C@H]2CC[C@@]4(C)[C@H](c5ccoc5)OC(=O)[C@H]5O[C@]54[C@]2(C)C(=O)C[C@@H]13`, the Potency is reported as “inactive”.
For `CC1(C)O[C@@H]2C[C@H]3[C@@H]4CCC5=CC(=O)C=C[C@]5(C)[C@@H]4[C@@H](O)C[C@]3(C)[C@]2(C(=O)CO)O1`, the Potency was “inactive”.
In the case of `NCCCC[C@H](N[C@@H](CCc1ccccc1)C(=O)O)C(=O)N1CCC[C@H]1C(=O)O`, the Potency is reported as “inactive”.
In the case of `CC(C)(C)NCC(O)COc1cccc2c1C[C@H](O)[C@H](O)C2` (some centres undefined), the Potency is reported as “inactive”.
With `O=C(CCCl)NCCc1ccccc1` the Potency was “inactive”.
With `COc1ccc(Cc2cnc(N)nc2N)cc1OC` the Potency was “inactive”.
With `CCCC(O)C(CC)CO` (centres undefined) the Potency was “inactive”.
In the case of `CC(C)Cc1ccc(CC(=O)O)cc1`, the Potency is reported as “inactive”.
In the case of `COc1ccc(C2CNC(=O)C2)cc1OC1CCCC1` (centres undefined), the Potency is reported as “inactive”.

Reference: PubChem BioAssay (NCATS)
Potency is read from the fitted curve at half-maximal effect.
